From PubChem BioAssay (NCATS)
Inconclusive results are not listed. The source made the active and inactive calls. Calls follow the shape of the dose curve; as a rule, active = well fitted curve in the direction sought with a large enough effect; inconclusive = small, poorly fitted or top-dose-only effect, or another doubt; inactive = no such curve, though single readings can be large; an effect the other way counts as inactive or inconclusive.

assay: qHTS of pediatric cancer cell lines to identify multiple opportunities for drug repurposing: Primary screen for MG 63 (6-TG R) cells (AID 1347105); conditions: MG 63 (6-TG R) viability, CellTiter-Glo, 48 h; series mostly up to 46 µM; activity change, negative = cytotoxic: at the top concentration; also: nearly all actives have a fitted effect of over 50% in size
Outline: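 Quantitative HTS format: each compound titrated (MIPE 11 points from 0.78 nM, NPC 8 points from 0.59 nM) onto cells plated 5 hours earlier. After 48 h at 37 degrees C, CellTiter-Glo luminescence was recorded.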
% is scaled to controls: 0 for no effect and ±100 for the full control effect; potency is read from the fitted curve at half-maximal effect.

Structure (SMILES) | Potency | activity change, negative = cytotoxic
C=Cc1c(C)c2cc3nc(cc4[nH]c(cc5nc(cc1[nH]2)C(C)=C5CCC(=O)O)c(CCC(=O)OC)c4C)[C@@]1(C)C3=CC=C(C(=O)OC)[C@H]1C(=O)OC | 1.18 µM (active) | 
CC(=O)N[C@@H]1[C@H](O[C@@H]2c3ccc(c(Cl)c3)Oc3cc4cc(c3O[C@H]3O[C@H](CO)[C@@H](O)[C@H](O)[C@H]3NC(=O)CCCCCCCC(C)C)Oc3ccc(cc3Cl)C[C@H]3NC(=O)[C@H](N)c5ccc(O)c(c5)Oc5cc(O)cc(c5)[C@H](NC3=O)C(=O)N[C@H]4C(=O)N[C@H]3C(=O)N[C@@H]2C(=O)N[C@@H](C(=O)O)c2cc(O)cc(O[C@H]4O[C@H](CO)[C@@H](O)[C@H](O)[C@H]4O)c2-c2cc3ccc2O)O[C@H](CO)[C@@H](O)[C@@H]1O |  | -6.4% (inactive)
N[C@H]1CN(c2c(F)cc3c(=O)c(C(=O)O)cn(C4C[C@@H]4F)c3c2Cl)CC12CC2 (stereo not given in full) |  | 42% (inactive)
COc1cc(OC)cc(-c2ccc3ncc4ccc(=O)n(-c5ccc(N6CCNCC6)c(C(F)(F)F)c5)c4c3c2)c1 | 14.8 µM (active) | 
CC(C)[C@H](CO)Nc1nc(Nc2cccc(Cl)c2)c2ncn(C(C)C)c2n1 | 2.96 µM (active) | 
COC(=O)C=CC(=O)OC | 0.235 µM (active) | 
O=C1NC(O)CCN1[C@@H]1O[C@H](CO)[C@H](O)[C@H]1O (stereo not given in full) |  | -5.13% (inactive)
CCN(CC)Cc1ccc2cc(COC(=O)Nc3ccc(C(=O)NO)cc3)ccc2c1 | 4.69 µM (active) | 
CNC(=O)c1cccc(-c2ccc3c(N4CCOC[C@H]4C)nc(N4CCOC[C@H]4C)nc3n2)c1 | 0.0296 µM (active) | 
NC1=N[C@H]2[C@H](CS[C@H]2CCCCC(=O)O)N1 |  | -28.8% [at 16.1 µM] (inactive)
Cn1cnc(=N)c2[nH]cnc21 | 1.48 µM (active) | 
O=C(NC1CC1)c1cccc(-c2ccc3c(NC(=O)C4CC4)n[nH]c3c2)c1 | 1.48 µM (active) | 
CN[C@@H]1C[C@H]2O[C@@](C)([C@H]1OC)n1c3ccccc3c3c4c(c5c6ccccc6n2c5c31)C(=O)N[C@H]4O | 0.187 µM (active) | 
FC(F)c1nc2ccccc2n1-c1nc(N2CCOCC2)nc(N2CCOCC2)n1 | 0.187 µM (active) | 
C=C1C(=CC=C2CCC[C@]3(C)[C@@H]([C@H](C)CCCC(C)(C)O)CC[C@@H]23)C[C@@H](O)C[C@@H]1O | 11.8 µM (active) | 
NC(=O)c1ncn([C@@H]2O[C@H](CO)[C@@H](O)[C@@H]2O)c1O |  | 9.52% (inactive)
COc1cccc2c1C(=O)c1c(O)c3c(c(O)c1C2=O)C[C@@](O)(C(C)=O)C[C@H]3O[C@H]1C[C@H](N)[C@H](O)[C@H](C)O1 | 0.372 µM (active) | 
O=C(Nc1cccc(Nc2ncc(Br)c(NCCc3cnc[nH]3)n2)c1)N1CCCC1 | 14.8 µM (active) | 
CC(C)OC(=O)[C@H](C)N[P@](=O)(OC[C@H]1O[C@@H](n2ccc(=O)[nH]c2=O)[C@](C)(F)[C@H]1O)Oc1ccccc1 |  | -20.5% (inactive)
CC(=O)NC(CS)C(=O)O (stereo not given) |  | -25.9% (inactive)
O=C1NC(=O)C(=Cc2ccc3nccc(-c4ccncc4)c3c2)S1 | 0.0743 µM (active) | 

assay: qHTS of pediatric cancer cell lines to identify multiple opportunities for drug repurposing: Primary screen for control Hh wild type fibroblast cells (AID 1347106); conditions: Hh wild-type fibroblast viability, CellTiter-Glo luminescence, 48 h; series mostly up to 46 µM; activity change, negative = cytotoxic: at the top concentration; also: nearly all actives have a fitted effect of over 55% in size;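 as to activity change, negative = cytotoxic: a drop in luminescence marks cytotoxicity and a rise apparent proliferation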
Outline: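 Viability after 48 h compound treatment at 37C, 500-1,000 cells/well, read as ATP luminescence with CellTiter-Glo. Primary screens used 11-point (MIPE, 0.78 nM-46 µM) or 8-point (NPC, 0.59 nM-46 µM) final concentrations; follow-up screens used 11-point dilutions.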

Structure (SMILES) | activity change, negative = cytotoxic | Potency
COc1cc2c(cc1O)CCC1C2CC[C@@]2(C)C1CC[C@@H]2O (stereo not given in full) | -15.4% (inactive) | 
CCc1ccc(C(=O)Nc2cc(CN3CCN(C)CC3)cc(C(F)(F)F)c2)cc1C#Cc1cnc2ccnn2c1 | -2.11% (inactive) | 
CC(=O)N[C@@H]1[C@H](O[C@@H]2c3ccc(c(Cl)c3)Oc3cc4cc(c3O[C@H]3O[C@H](CO)[C@@H](O)[C@H](O)[C@H]3NC(=O)CCCCCCCC(C)C)Oc3ccc(cc3Cl)C[C@H]3NC(=O)[C@H](N)c5ccc(O)c(c5)Oc5cc(O)cc(c5)[C@H](NC3=O)C(=O)N[C@H]4C(=O)N[C@H]3C(=O)N[C@@H]2C(=O)N[C@@H](C(=O)O)c2cc(O)cc(O[C@H]4O[C@H](CO)[C@@H](O)[C@H](O)[C@H]4O)c2-c2cc3ccc2O)O[C@H](CO)[C@@H](O)[C@@H]1O | -3.27% (inactive) | 
Cc1[nH]c(C=C2C(=O)Nc3ccccc32)c(C)c1CCC(=O)O | -8.3% (inactive) | 
COc1cc2ncnc(Nc3cccc(Br)c3)c2cc1OC | -8.39% (inactive) | 
N[C@H]1CN(c2c(F)cc3c(=O)c(C(=O)O)cn(C4C[C@@H]4F)c3c2Cl)CC12CC2 (stereo not given in full) | -2.63% (inactive) | 
CC(C)Oc1ccc(C(=O)N[C@H](CNC(=O)CN(C)C)Cc2ccc(-c3cn4cccc([C@H](C)O)c4n3)cc2)cc1Cl | -3.31% (inactive) | 
COc1cc(OC)cc(-c2ccc3ncc4ccc(=O)n(-c5ccc(N6CCNCC6)c(C(F)(F)F)c5)c4c3c2)c1 |  | 20.9 µM (active)
CN(N=O)C(=O)N[C@H]1C(O)OC(CO)[C@@H](O)[C@H]1O (stereo not given in full) | 5.21% (inactive) | 
C[C@H](CCC(=O)O)[C@H]1CCC2C3C[C@H](O)[C@@H]4C[C@H](O)CC[C@]4(C)C3CC[C@@]21C (stereo not given in full) | 0.0432% (inactive) | 
CC(C)[C@H](CO)Nc1nc(Nc2cccc(Cl)c2)c2ncn(C(C)C)c2n1 | -2.52% (inactive) | 
COc1ccc(C(C)=O)c(O)c1 | 2.72% (inactive) | 
O=C1NC(O)CCN1[C@@H]1O[C@H](CO)[C@H](O)[C@H]1O (stereo not given in full) | 10.4% (inactive) | 
NC(=NCCCCCCN=C(N)N=C(N)Nc1ccc(Cl)cc1)N=C(N)Nc1ccc(Cl)cc1 |  | 8.33 µM (active)
CCN(CC)Cc1ccc2cc(COC(=O)Nc3ccc(C(=O)NO)cc3)ccc2c1 |  | 14.8 µM (active)
NC1=N[C@H]2[C@H](CS[C@H]2CCCCC(=O)O)N1 | 1.78% [at 16.1 µM] (inactive) | 
Cn1cnc(=N)c2[nH]cnc21 | -7.38% (inactive) | 
CN(CC(=O)N(Cc1ccc(C2CCCCC2)cc1)c1ccc(C(=O)O)c(O)c1)S(=O)(=O)c1c(F)c(F)c(F)c(F)c1F | -2.81% (inactive) | 
COc1cc2c(Nc3ccc(Cl)c(Cl)c3F)ncnc2cc1OCC1C[C@@H]2CN(C)C[C@H]2C1 |  | 20.9 µM (active)
C=C1C(=CC=C2CCC[C@]3(C)[C@@H]([C@H](C)CCCC(C)(C)O)CC[C@@H]23)C[C@@H](O)C[C@@H]1O | -10.3% (inactive) | 
COc1cc(C)c(C=CC(C)=CC=CC(C)=CC(=O)O)c(C)c1C | 5.12% (inactive) | 
NC(=O)c1ncn([C@@H]2O[C@H](CO)[C@@H](O)[C@@H]2O)c1O | 3.8% (inactive) | 
CC(C)OC(=O)[C@H](C)N[P@](=O)(OC[C@H]1O[C@@H](n2ccc(=O)[nH]c2=O)[C@](C)(F)[C@H]1O)Oc1ccccc1 | -1.58% (inactive) | 
CC(=O)NC(CS)C(=O)O (stereo not given) | -5.7% (inactive) | 
